# Inconclusive results are not listed. Where a call stands in place of a potency, no number is given. Calls of active or inactive are those of the source. Calls come from the whole dose curve; as a rule, active = well fitted curve in the direction sought with a large enough effect; inconclusive = small, poorly fitted or top-dose-only effect, or another doubt; inactive = no such curve, though single readings can be large; an effect the other way counts as inactive or inconclusive.
# Tests used:
# [1] = qHTS of pediatric cancer cell lines to identify multiple opportunities for drug repurposing: Primary screen for OHS-50 cells (AID 1347103); note: nearly all actives have a fitted effect of over 40% in size; note: potency is the fitted concentration of half-maximal effect
# Method in brief: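 Cells (500-1,000/well) rested 5 h, then received compounds for 48 h; metabolically active cells were measured by CellTiter-Glo luminescence. Final concentrations spanned up to 46 µM (MIPE, 11-point) or 0.59 nM-46 µM (NPC, 8-point) in primary screens, 11-point in follow-ups.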
# [2] = qHTS of pediatric cancer cell lines to identify multiple opportunities for drug repurposing: Primary screen for RD cells (AID 1347104); note: nearly all actives have a fitted effect of over 55% in size; note: potency is the fitted concentration of half-maximal effect
# Method in brief: (§1)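 Viability was measured as metabolically active cells after 48 hours of treatment, read by CellTiter-Glo luminescence. Compounds were tested at multiple final concentrations, giving concentration-response curves.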
# [3] = qHTS of pediatric cancer cell lines to identify multiple opportunities for drug repurposing: Primary screen for MG 63 (6-TG R) cells (AID 1347105); note: nearly all actives have a fitted effect of over 50% in size; note: potency is the fitted concentration of half-maximal effect
# Method in brief: as §1
# [4] = qHTS of pediatric cancer cell lines to identify multiple opportunities for drug repurposing: Primary screen for control Hh wild type fibroblast cells (AID 1347106);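 note: series mostly up to about 46 µM; a drop in luminescence marks cytotoxicity and a rise apparent proliferation; nearly all actives have a fitted effect of over 55% in size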
# Method in brief: (§2)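 Viability after 48 h compound treatment at 37C, 500-1,000 cells/well, read as ATP luminescence with CellTiter-Glo. Primary screens used 11-point (MIPE, 0.78 nM-46 µM) or 8-point (NPC, 0.59 nM-46 µM) final concentrations; follow-up screens used 11-point dilutions.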
# [5] = qHTS of pediatric cancer cell lines to identify multiple opportunities for drug repurposing: Primary screen for Rh30 cells (AID 1347107); note: series mostly up to about 46 µM; nearly all actives have a fitted effect of over 75% in size
# Method in brief: as §2
# [6] = qHTS of pediatric cancer cell lines to identify multiple opportunities for drug repurposing: Primary screen for Rh41 cells (AID 1347108);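 note: series mostly up to about 46 µM; luminescence drop marks cytotoxic hits; nearly all actives have a fitted effect of over 70% in size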
# Method in brief: as §1
# [7] = qHTS of pediatric cancer cell lines to identify multiple opportunities for drug repurposing: Confirmatory screen for NB1643 cells (AID 1347109); note: nearly all actives have a fitted effect of over 45% in size; note: potency is the fitted concentration of half-maximal effect
# Method in brief: as §2
# [8] = qHTS of pediatric cancer cell lines to identify multiple opportunities for drug repurposing: Confirmatory screen for SK-N-MC cells (AID 1347111);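 note: cells exposed to compound for 48 h before the readout; nearly all actives have a fitted effect of over 70% in size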; note: potency is the fitted concentration of half-maximal effect
# Method in brief: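 SK-N-MC cells at 500-1,000 cells/well in growth media were pre-incubated 5 h, then exposed to compounds at 11-point dilutions for 48 h at 37 degrees C, 5% CO2. Viability was read as CellTiter-Glo luminescence.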
# [9] = qHTS of pediatric cancer cell lines to identify multiple opportunities for drug repurposing: Confirmatory screen for BT-12 cells (AID 1347112); note: nearly all actives have a fitted effect of over 55% in size; note: potency is the fitted concentration of half-maximal effect
# Method in brief: as §2
# [10] = qHTS of pediatric cancer cell lines to identify multiple opportunities for drug repurposing: Confirmatory screen for LAN-5 cells (AID 1347113); settings: outcome: dose series up to 45.9 µM; note: nearly all actives have a fitted effect of over 65% in size
# Method in brief: as §2
# [11] = qHTS of pediatric cancer cell lines to identify multiple opportunities for drug repurposing: Confirmatory screen for NB-EBc1 cells (AID 1347115); note: nearly all actives have a fitted effect of over 45% in size
# Method in brief: as §2
# [12] = qHTS of pediatric cancer cell lines to identify multiple opportunities for drug repurposing: Confirmatory screen for SJ-GBM2 cells (AID 1347116); settings: outcome: dose series up to 45.9 µM; note: nearly all actives have a fitted effect of over 60% in size
# Method in brief: (§3)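 Viability measured as metabolically active cells via CellTiter-Glo luminescence following 48 hours of compound exposure, 11-point dilutions in confirmatory testing. 500-1,000 cells/well plated 5 hours before dosing; controls were DMSO and 2.3 µM bortezomib.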
# [13] = qHTS of pediatric cancer cell lines to identify multiple opportunities for drug repurposing: Confirmatory screen for BT-37 cells (AID 1347117); note: nearly all actives have a fitted effect of over 55% in size; note: potency is the fitted concentration of half-maximal effect
# Method in brief: as §2
# [14] = qHTS of pediatric cancer cell lines to identify multiple opportunities for drug repurposing: Confirmatory screen for TC32 cells (AID 1347118); note: nearly all actives have a fitted effect of over 65% in size; note: potency is the fitted concentration of half-maximal effect
# Method in brief: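 Luminescent ATP read-out (CellTiter-Glo) of metabolically active TC32 cells after 48 h exposure. Concentration-response curves came from 11-point (MIPE, 0.78 nM–46 µM) or 8-point (NPC, 0.59 nM–46 µM) primary titrations; follow-up used 11 points.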
# [15] = qHTS of pediatric cancer cell lines to identify multiple opportunities for drug repurposing: Confirmatory screen for MG 63 (6-TG R) cells (AID 1347119); note: nearly all actives have a fitted effect of over 55% in size
# Method in brief: as §2
# [16] = qHTS of pediatric cancer cell lines to identify multiple opportunities for drug repurposing: Confirmatory screen for control Hh wild type fibroblast cells (AID 1347121); note: nearly all actives have a fitted effect of over 70% in size
# Method in brief: as §2
# [17] = qHTS of pediatric cancer cell lines to identify multiple opportunities for drug repurposing: Confirmatory screen for U-2 OS cells (AID 1347122); note: nearly all actives have a fitted effect of over 65% in size; note: potency is the fitted concentration of half-maximal effect
# Method in brief: as §2
# [18] = qHTS of pediatric cancer cell lines to identify multiple opportunities for drug repurposing: Confirmatory screen for A673 cells (AID 1347110); note: nearly all actives have a fitted effect of over 65% in size; note: potency is the fitted concentration of half-maximal effect
# Method in brief: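 Cells plated at 500-1,000/well were treated five hours later with multi-point dilutions up to 46 µM final. After two days, CellTiter-Glo was added and luminescence read.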
# [19] = qHTS of pediatric cancer cell lines to identify multiple opportunities for drug repurposing: Confirmatory screen for DAOY cells (AID 1347114); note: nearly all actives have a fitted effect of over 65% in size; note: potency is the fitted concentration of half-maximal effect
# Method in brief: as §3
# [20] = qHTS of pediatric cancer cell lines to identify multiple opportunities for drug repurposing: Confirmatory screen for Rh41 cells (AID 1347123);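 note: 48 h compound exposure; nearly all actives have a fitted effect of over 60% in size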; note: potency is the fitted concentration of half-maximal effect
# Method in brief: as §2
compound,measurement,setting,value
CC(=O)C1CCOC1=O (stereo unspecified),Potency,[1],inactive
same,Potency,[2],inactive
same,Potency,[3],inactive
same,outcome,[4],inactive
same,outcome,[5],inactive
same,Potency,[6],inactive
ClCCN1CCCC1,Potency,[1],inactive
same,Potency,[2],inactive
same,Potency,[3],inactive
same,outcome,[4],inactive
same,outcome,[5],inactive
same,Potency,[6],inactive
COc1cc(CCN)cc(OC)c1OC,Potency,[1],inactive
same,Potency,[3],inactive
same,outcome,[4],inactive
same,outcome,[5],inactive
CN1CC[C@]23c4c5ccc(O)c4O[C@H]2[C@@H](O)CC[C@H]3[C@H]1C5,Potency,[1],inactive
same,Potency,[2],inactive
same,Potency,[3],inactive
same,outcome,[4],inactive
same,outcome,[5],inactive
same,Potency,[6],inactive
CC(C)C[C@H](CN)CC(=O)O,Potency,[1],inactive
same,Potency,[3],inactive
same,outcome,[4],inactive
same,outcome,[5],inactive
O=C(Nc1ccc(Br)cc1)c1cc(Br)cc(Br)c1O,Potency,[1],21900 nM (active)
same,Potency,[3],33500 nM (active)
same,outcome,[4],inactive
c1ccc(CN2CCNCC2)cc1,Potency,[1],inactive
same,Potency,[2],inactive
same,Potency,[3],inactive
same,outcome,[4],inactive
same,outcome,[5],inactive
same,Potency,[6],inactive
CCC1(c2ccc(N)cc2)CCC(=O)NC1=O (stereo unspecified),Potency,[1],inactive
same,Potency,[3],inactive
same,outcome,[4],inactive
same,outcome,[5],inactive
C[C@](O)(CS(=O)(=O)c1ccc(F)cc1)C(=O)Nc1ccc(C#N)c(C(F)(F)F)c1,Potency,[1],inactive
same,Potency,[2],5900 nM (active)
same,Potency,[3],1180 nM (active)
same,Potency,[7],inactive
same,Potency,[8],inactive
same,Potency,[9],inactive
same,outcome,[10],inactive
same,Potency,[11],inactive
same,outcome,[12],inactive
same,Potency,[13],inactive
same,Potency,[14],inactive
same,outcome,[15],inactive
same,outcome,[16],inactive
same,Potency,[17],inactive
COC(=O)[C@@H](N)CCCN/C(N)=N/[N+](=O)[O-],Potency,[1],inactive
same,Potency,[2],inactive
same,Potency,[3],inactive
same,outcome,[4],inactive
same,outcome,[5],inactive
same,Potency,[6],inactive
CCCCCCCCCC(=O)O[C@H]1CC[C@H]2[C@@H]3CCC4=CC(=O)CC[C@@H]4[C@H]3CC[C@]12C,Potency,[1],inactive
same,Potency,[2],inactive
same,Potency,[3],inactive
same,outcome,[4],inactive
same,outcome,[5],inactive
same,Potency,[6],inactive
COc1cccc2c1C(=O)c1c(O)c3c(c(O)c1C2=O)C[C@@](O)(C(=O)CO)CC3OC1CC(N2CCOC(OC)C2)C(O)C(C)O1 (stereo partly specified),Potency,[1],34.7 nM (active)
same,Potency,[2],84.1 nM (active)
same,Potency,[3],21.1 nM (active)
same,outcome,[5],inactive
same,Potency,[7],14.7 nM (active)
same,Potency,[18],23.3 nM (active)
same,Potency,[8],3.7 nM (active)
same,Potency,[9],46.5 nM (active)
same,Potency,[19],32.9 nM (active)
same,Potency,[13],6.6 nM (active)
same,Potency,[14],5.9 nM (active)
same,outcome,[16],inactive
same,Potency,[17],73.7 nM (active)
same,Potency,[20],36.9 nM (active)
O=C(O)c1ccc(=O)[nH]c1,Potency,[1],inactive
same,Potency,[2],inactive
same,Potency,[3],inactive
same,outcome,[4],inactive
same,outcome,[5],inactive
same,Potency,[6],inactive
C[N+]1(CCF)[C@@H]2CC[C@H]1CC(OC(=O)C(O)(c1ccccc1)c1ccccc1)C2 (stereo partly specified),Potency,[1],inactive
same,Potency,[3],inactive
same,outcome,[4],inactive
same,outcome,[5],inactive
O=P1(N(CCCl)CCCl)NCCCO1 (stereo unspecified),Potency,[1],inactive
same,Potency,[2],inactive
same,Potency,[3],inactive
same,outcome,[4],inactive
same,outcome,[5],inactive
same,Potency,[18],inactive
same,Potency,[8],inactive
same,Potency,[9],inactive
same,outcome,[10],inactive
same,Potency,[11],inactive
same,Potency,[13],inactive
same,Potency,[14],inactive
same,outcome,[15],inactive
same,outcome,[16],inactive
same,Potency,[17],inactive
same,Potency,[20],inactive
CC(Cc1ccccc1)N(C)Cc1ccco1 (stereo unspecified),Potency,[1],inactive
same,Potency,[2],inactive
same,Potency,[3],inactive
same,outcome,[4],inactive
same,outcome,[5],inactive
same,Potency,[6],inactive
O=C(N/N=C/c1ccc([N+](=O)[O-])o1)c1cc([N+](=O)[O-])cc([N+](=O)[O-])c1O,Potency,[1],inactive
same,Potency,[2],inactive
same,Potency,[3],inactive
same,outcome,[4],inactive
same,outcome,[5],inactive
same,Potency,[7],inactive
same,Potency,[18],inactive
same,Potency,[8],10400 nM (active)
same,Potency,[9],inactive
same,outcome,[10],inactive
same,Potency,[19],inactive
same,outcome,[12],inactive
same,Potency,[13],inactive
same,outcome,[16],inactive
same,Potency,[17],inactive
same,Potency,[20],inactive
CC(NC(C)(C)C)C(=O)c1cccc(Cl)c1 (stereo unspecified),Potency,[1],inactive
same,Potency,[2],inactive
same,Potency,[3],inactive
same,outcome,[4],inactive
same,outcome,[5],inactive
same,Potency,[6],inactive
same,Potency,[8],3290 nM (active)
same,Potency,[9],inactive
same,Potency,[13],23300 nM (active)
same,Potency,[14],2930 nM (active)
same,outcome,[15],inactive
same,outcome,[16],inactive
same,Potency,[17],4140 nM (active)
same,Potency,[20],4650 nM (active)
CCC1(CC)C(=O)C=CNC1=O,Potency,[1],inactive
same,Potency,[3],inactive
same,outcome,[4],inactive
same,outcome,[5],inactive
same,Potency,[6],inactive
O=c1[nH]c2ccccc2n1C1CCNCC1,Potency,[1],inactive
same,Potency,[3],inactive
same,outcome,[4],inactive
same,outcome,[5],inactive
same,Potency,[6],inactive
CN1CCC(O)(c2ccc(F)cc2)C(C(=O)c2ccc(F)cc2)C1 (stereo unspecified),Potency,[1],inactive
same,Potency,[3],inactive
same,outcome,[4],inactive
same,outcome,[5],inactive
same,Potency,[6],inactive
CC(C)(C)NCC(O)c1cc(Cl)c(N)c(C(F)(F)F)c1 (stereo unspecified),Potency,[1],inactive
same,Potency,[3],inactive
same,outcome,[4],inactive
same,outcome,[5],inactive
same,Potency,[6],inactive
O=C(CCCN1CCC2(CC1)C(=O)NCN2c1ccccc1)c1ccc(F)cc1,Potency,[2],inactive
same,Potency,[3],inactive
same,outcome,[4],inactive
same,outcome,[5],inactive
same,Potency,[6],inactive

# Reference: PubChem BioAssay (NCATS)
